In the library only some 1.7% were active in any assay of this set; here they are far more common.
BH1578 lux ind: inducers of Vibrio cholerae quorum light production without autoinducers, primary screen, BH1578 luxS cqsA deficient, single point; V. cholerae BH1578 lux reporter, luminescence, 6 h; activation, % at 18.7 µM; 350,000 compounds, 0.16% hits; in the data active means activation mostly above about 9.7%, no sharp cut-off
ugtP null kill: growth inhibition of ugtP-null S. aureus, primary screen, RN4220 ugtP deletion, OD600. 16 h. growth inhibition, % (no concentration beside the values). 330,000 compounds, 0.54% hits. AID 1259309, 2017; in the data active means growth inhibition above about 68%
PfHsp40 yeast: rescue of yeast from PfHsp40 toxicity, primary screen, S. cerevisiae, ATP luminescence; S. cerevisiae expressing PfHsp40, growth rescue; growth rescue, % at 12.5 µM; 340,000 compounds, 0.68% hits; in the data active means growth rescue above about 28%, passing the limit was not always enough;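 further: yeast W303a lacking pdr1 and pdr3 grown in galactose medium; growth measured after three days at 30 °C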
Mtb hypoxia rep: PubChem AID 1159583; M. tuberculosis hypoxia-regulated fluorescent reporter, fluorescence; fluorescence inhibition, % (concentration not given with the values); 300,000 compounds, 0.1% hits; in the data active means fluorescence inhibition mostly above about 23%, no sharp cut-off; inactive means mostly below about 17%
Sa RN4220 lethal: growth inhibition of S. aureus RN4220, primary screen, OD600. inhibition, % (test concentration not listed). 330,000 compounds, 0.33% hits. 16 h; in the data active means inhibition above about 85%
CCHFV vOTU inh: CCHFV vOTU protease inhibitors, primary screen, biochemical, Pep-AMC substrate, fluorescence | inhibition, % at 11.5 µM | 370,000 compounds, 0.55% hits; in the data active means inhibition above about 30%
A number is an active result; n = inactive; x = no result given; ! = a repeat was not active.

SMILES	BH1578 lux ind	ugtP null kill	PfHsp40 yeast	Mtb hypoxia rep	Sa RN4220 lethal	CCHFV vOTU inh
Cc1nn2c(NCCCN3CCOCC3)c3c(nc2c1-c1ccccc1)CCC3	n	n	n	n	n	n
COc1ccccc1/C=C\C=NNC(=O)c1ccco1	x	n	x	n	n	x
CC(=NNc1nccnc1Cl)c1ccc(O)cc1	x	n	x	n	n	x
CC1C(=NO)CC(c2ccccc2)N(C)C1c1ccccc1 (stereo not given)	x	n	x	n	n	x
O=C(NN=Cc1c(O)ccc2ccccc12)C1CC1	n	90.5	n	n	n	n
CCC(C)n1ncn(-c2ccc(N3CCN(c4ccc(OCC5COC(Cn6cncn6)(c6ccc(Cl)cc6Cl)O5)cc4)CC3)cc2)c1=O (stereo not given)	n	n	181.2!	n	n	n
CCCn1c2ccccc2c2cc(C(=O)O)ccc21	n	x	325.3	x	x	n
CN(C)c1ccc(/C=C/C(=O)c2c(O)c3ccccc3oc2=O)cc1	n	n	n	n	n	n
COc1ccc(Cl)cc1CN1CCOCC1	n	n	n	n	n	n
CC[N+]1(C)C2CCC1CC(OC(=O)C1CCC(C(=O)OC3CC4CCC(C3)[N+]4(C)CC)(c3ccccc3)c3ccccc31)C2 (stereo not given)	x	n	x	n	n	x
CCCOc1ccc(CSCCNC(=S)Nc2ccccc2)cc1	n	n	216	n	n	n
CC1CCN(c2nc(/C=C/c3ccccc3)nc3ccccc23)CC1	n	n	n	n	n	n
CC(=O)N1c2ccc(C)cc2Sc2c1ccc1ccccc21	n	n	30	n	n	n
CC1CCN(c2nc(-c3ccncc3)nc3ccccc23)CC1	n	n	282	n	n	n
O=C(NC1=C(Nc2ccc(Cl)cc2)C(=O)c2ccccc2C1=O)c1ccccc1	n	n	n	x	n	n
CC(C)N(Cc1ccccc1)C(=S)NCCN1CCOCC1	n	n	35	n	n	n
NC(=O)c1sc2nc(-c3ccco3)ccc2c1N	32.1	n	n	x	n	n
NC(=O)C1CC2(CC(c3cccc(NC(=O)COc4ccc(Cl)cc4)c3)=NO2)CN1C(=O)COc1ccc(Cl)cc1 (stereo not given)	x	n	x	n	n	x
C=CCC1c2cccc(C(=O)O)c2C(=O)N1c1ccc(Cl)cc1 (stereo not given)	n	n	133	n	n	n
Cn1c2ccccc2c2cc(C(=O)O)ccc21	n	n	41.6	n	n	n
Cc1ccc(-c2nn(-c3ccccc3)cc2CNCc2ccccc2)cc1	n	96.9	n	n	n	n
Nc1cc(Cl)ccc1Oc1ccc2ccccc2c1	n	95	n	n	n	n
COC(=O)CN1C(=O)C2C(C=Cc3ccccc3)N3C(=O)CN(Cc4ccccc4)C(=O)[C@@]3(Cc3ccccc3)C2C1=O (stereo not given in full)	x	n	x	n	n	x
CC(=NNC(=O)c1ccc(Cl)cc1)c1cccc(NC(=O)c2cccnc2)c1	x	n	x	n	n	x
NC(=O)c1cc2cc(Cl)ccc2oc1=NNC(=O)c1cccs1	x	n	x	n	n	x
SMILES	BH1578 lux ind	ugtP null kill	PfHsp40 yeast	Mtb hypoxia rep	Sa RN4220 lethal	CCHFV vOTU inh
COc1ccc(OC)c(C=NNC(=O)c2ccc(Cn3cc([N+](=O)[O-])cn3)o2)c1	x	n	x	n	n	x
COC(=O)c1ccccc1Nc1ccccc1	n	n	n	n	n	34
Cc1ccc(Nc2ccc3nonc3c2[N+](=O)[O-])cc1	n	n	n	n	n	n
COc1ccccc1NS(=O)(=O)c1cc(NC(=O)Nc2ccccc2)ccc1N1CCCCC1	n	n	45.8	n	n	n
O=C(Nc1ccc(OCC(F)(F)C(F)F)c(C(F)(F)F)c1)c1ccccc1	n	n	n	x	n	n
CCCCCCCCN1C(=O)[C@@H](CC(=O)N2CCCC2)C[C@@]2(C(=O)OC)C1=C[C@H](C1CCCC1)O[C@@H]2C	x	x	x	x	x	n
CC(=O)c1c(O)cc(O)c(C(C)=O)c1O	n	88.7	n	x	86.4	x
CCCCCCCCCCCCCCCC[n+]1ccc(C=NO)cc1	x	101	x	n	101	x
CCOC(=O)c1cnc(-n2nc(C)cc2C)nc1NC1CCCCC1	n	n	91.8	n	n	n
COc1cc(/C=N/n2nnnc2N)ccc1OCc1c(C)no[n+]1[O-]	n	x	n	x	x	n
C=CCC1(C=NO)CCOC(C)(C)C1 (stereo not given)	x	n	x	n	n	x
CN(c1ccccc1)S(=O)(=O)c1ccc(C(=O)Nc2cccc(S(=O)(=O)N3CCOCC3)c2)cc1	n	x	x	x	x	n
Cc1ccc[n+](CC(=O)Nc2cc(C(F)(F)F)ccc2Cl)c1	n	n	n	n	n	n
CC1CCN(C(=O)c2nc[nH]c2C(=O)OC(C)c2ccccc2)CC1 (stereo not given)	x	n	x	n	n	x
CCOc1cc(CNCc2ccncc2)cc(Br)c1OCc1ccccc1F	n	92	n	n	n	n
Cc1ccc(-c2csc(NC(=O)c3cccc(C)c3)c2C(=O)O)cc1	n	n	60	n	n	n
CCC(=NN=C(CC)c1ccc(O)cc1)c1ccc(O)cc1	x	n	x	n	n	x
C=CCOC(=O)C(=Cc1cccc2ccccc12)NC(=O)c1ccccc1	x	n	x	n	n	x
C/C(=N\Nc1nccnc1Cl)c1c(F)c(F)c(F)c(F)c1F	n	x	59	x	x	n
O=C(/C=C/c1ccco1)NC(=S)Nc1ccccc1N1CCOCC1	n	97.9	n	n	n	n
COCc1cc(=O)n2[nH]cc(-c3ccccc3)c2n1	n	n	n	n	n	n
O=c1ccc(N=Nc2ccccc2)ccc1O	n	n	102	n	n	n
O=C(NN=Cc1c[nH]c2ccccc12)c1cc(-c2cccc3ccccc23)n[nH]1	x	n	x	n	n	x
S=C(NCCc1ccccc1)NC1CCCCCC1	n	n	88	x	n	n
O=c1oc2ccccc2nc1/C=C(\O)c1ccccc1	n	n	x	45.6	n	n
CC1CCCC(NC(=O)COC(=O)c2ccccc2[N+](=O)[O-])C1C (stereo not given)	n	n	n	n	n	n
COc1ccc(C2C=CCN(S(=O)(=O)c3ccc(C)cc3)C(Cc3ccccc3)C(=O)N2Cc2ccc(F)cc2)cc1 (stereo not given)	x	n	x	n	n	x
CC(=O)N1c2ccc(S(=O)(=O)NCCC(=O)NCCc3cccc(C)c3)cc2CC1C (stereo not given)	n	n	67.7	n	n	n
Cn1c(=O)c2c(ncn2CC(=O)NN=C/C=C/c2ccco2)n(C)c1=O	x	n	x	n	n	x
Cc1nnc(C)n1N=Cc1ccc(-c2ccccc2Cl)o1	x	n	x	n	n	x
